# A number with no mark means an inactive call. Calls of active or inactive are those of the source. The rule behind the calls is not given here.
# Assay: Immunotoxin (SS1P) sensitization/mitigation study. Vehicle arm (DMEM) (AID 1159513)
# Conditions: cell viability with vehicle (DMEM); series mostly up to 46.1 µM; activity, % of control (viability): at the top concentration
# Potency is the fitted concentration of half-maximal effect.
Structure (SMILES),Potency,"activity, % of control (viability)"
CCOc1cc2ncc(C#N)c(Nc3ccc(OCc4ccccn4)c(Cl)c3)c2cc1NC(=O)/C=C/CN(C)C,935 nM (active),–
CC(=O)OCCN1C(=O)c2c(C)nc3ccc(S(=O)(=O)N4CCOCC4)cc3c2C1=O,–,105%
CC(=O)Nc1sc2c(c1-c1nc3ccccc3s1)CNC2,23500 nM (active),–
Cc1[nH]nc2ccc(-c3cncc(OC[C@@H](N)Cc4ccccc4)c3)cc12,1320 nM (active),–

# — PubChem BioAssay (NCATS)
